Screening results from PubChem BioAssay.
Rows were chosen to be rich in hits. Some 19% of all compounds tested hit in one or more screens of this group.
IL1B secr inh: qHTS for Inhibitors of Inflammasome Signaling: IL-1-beta AlphaLISA Primary Screen; THP-1 LPS/ATP IL-1B secretion, AlphaLISA, 16 h; stronger effect = lower value; activity change, % at 57.5 µM; hit rate 4.7% among 360,000; AID 743279, 2014; in the data active = activity change below about -50%; inconclusive = mostly about -30% to -49%
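Secreted IL-1B measured by AlphaLISA bead assay after 16 h compound exposure of THP-1 cells; compounds (final up to 57.5 uM) added 1 h before LPS (250 ng/mL) and ATP (1.25 mM) stimulation; lower signal means less secretion.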
TDP1 cell CPT: qHTS for Inhibitors of human tyrosyl-DNA phosphodiesterase 1 (TDP1): qHTS in cells in presence of CPT. Potency, µM (top dose mostly 46.2 µM), inactives show at the top dose activity change, negative = growth inhibition, actives largely listed as inhibitors. hit rate 12% among 420,000. chicken DT40 Tdp1-/-;hTDP1 cells + 20 nM CPT, ATP luminescence, 48 h; also: potency is read from the fitted curve at half-maximal effect; nearly all actives have a fitted effect of over 55% in size
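Chicken DT40 Tdp1-/- cells stably complemented with human TDP1 were seeded at 400 cells/well in medium containing 20 nM camptothecin, exposed to pin-transferred compounds, and grown at 37 °C for at least 48 hr. Viability was read as ATP luminescence.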
HT1080-NT tox: qHTS for induction of synthetic lethality in tumor cells producing 2HG: qHTS for the HT-1080-NT fibrosarcoma cell line; hit rate 1.6% among 360,000; Potency, µM (highest dose often 46.1 µM), inactives show at the highest dose activity, negative = less viability, most hits filed as cytotoxic; HT-1080-NT fibrosarcoma viability, CellTiter-Glo ATP luminescence, 48 h;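 also: NT is the 2HG producing partner of a matched IDH1 knockdown line; potency is read from the fitted curve at half-maximal effect; 0% = DMSO-treated cells and -100% = media-only wells without cells; nearly all actives have a fitted effect of over 55% in size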
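Read-out is CellTiter-Glo luminescence after 10 minutes at room temperature, following 48 hours' compound treatment of HT-1080-NT cells (750 cells/well, RPMI, 5% FBS, 37 degrees C).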
DT40 TDP1 no CPT: qHTS for Inhibitors of human tyrosyl-DNA phosphodiesterase 1 (TDP1): qHTS in cells in absence of CPT | DT40 Tdp1-/- hTDP1 cells, no CPT, ATP luminescence, 48 h | Potency, µM (doses to about 46.2 µM), inactives show at the highest dose activity change, negative = growth inhibition, actives largely listed as inhibitors | hit rate 15% among 420,000; also: potency is read from the fitted curve at half-maximal effect; nearly all actives have a fitted effect of over 55% in size
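No-CPT arm: Tdp1-/-;hTDP1 DT40 cells (400/well) plus compounds, incubated ≥48 hr at 37 °C. Readout CellTiter-Glo luminescence.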
HT1080 IDH1KD tx: qHTS for induction of synthetic lethality in tumor cells producing 2HG: qHTS for the HT-1080-IDH1KD cell line | HT-1080 IDH1 knockdown viability, ATP luminescence, 48 h | Potency, µM (titrated, usually from 46.1 µM), without a hit: at the highest dose activity, negative = toxicity, hits mostly cytotoxic | hit rate 2% among 360,000;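 also: potency is read from the fitted curve at half-maximal effect; 0% = DMSO wells and -100% = cell-free medium wells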
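After a 2 h attachment period, IDH1KD HT-1080 cells took pin-transferred compound for 48 h at 37 °C; ATP-based luminescence after 10 min room-temperature reagent incubation reported viability.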
Active calls of the source: *; ? = inconclusive; . = not tested or not shown; [ ] = dose if it differs, or a comment. Unless noted, calls follow the shape of the dose curve; as a rule, active = well fitted curve in the direction sought with a large enough effect; inconclusive = small, poorly fitted or top-dose-only effect, or another doubt; inactive = no such curve, though single readings can be large; an effect the other way counts as inactive or inconclusive. Unless noted, % is scaled to controls: 0 for no effect and ±100 for the full control effect.

SMILES	IL1B secr inh	TDP1 cell CPT	HT1080-NT tox	DT40 TDP1 no CPT	HT1080 IDH1KD tx
N#CC(C#N)=C(C#N)c1ccc(Nc2ccccc2)cc1	-90*	10µM*	-2%	?	2%
COc1ccc(NC(=O)N2CCC3(CC2)OCCO3)cc1	2	?	5%	-1%	0%
CC1(C)C[C@H]2C=C(C=O)[C@]3(C=O)C[C@]3(C)[C@H]2C1	-108*	0.92µM*	16µM*	0.82µM*	12µM*
O=C(O)CC1OCC=C2CN3CCC45C6=CC(=O)C(=O)C([N+](=O)[O-])=C6NC4C1C2CC35 (stereo not drawn)	38	14µM*	0%	11µM*	3%
Cc1ccccc1N1CCN(C2CCCN(C(=O)COc3ccccc3)C2)CC1 (stereo not drawn)	20	26µM*	-14%	21µM*	1%
CC1CCN(CCc2nc3ccccc3[nH]2)CC1	-10	19%	0%	-2%	14%
O=C(/C=C/c1ccc2c(c1)OCO2)c1c(O)n(CCC2=CCCCC2)c(=O)[nH]c1=O	0	?	6%	5.8µM*	3%
CCOP(=O)(/C=C(\Cl)c1ccccc1)C(O)c1ccc(F)cc1 (stereo not drawn)	-13	?	15%	16µM*	4%
Cc1ccc2c(c1)CC1(CN2C)C(=O)NC(=O)N(C(C)C)C1=O (stereo not drawn)	59	18µM*	19%	?	11%
O=C1CSC(c2ccccc2Cl)c2cc(Cl)ccc2N1 (stereo not drawn)	.	?	.	39µM*	.
COc1cc2nc(N(C)C)c(CNCCc3c[nH]c4ccccc34)cc2c(OC)c1OC	.	6%[9.04 µM]	.	-18%	.
C=CCN1CCC2(C)c3cc(O)ccc3C[C@H]1[C@H]2C	.	1%	.	-16%	.
CC1(C)C(O)CC(O)[C@]2(C)C1CC(O)[C@]1(C)C2CC[C@@]2(C)C(c3ccoc3)OC(=O)C3O[C@]312 (stereo partly drawn)	.	?	.	-21%	.
C/C=C1/CN2CC[C@]34C(=C(C=O)[C@@H]1C[C@H]23)Nc1c(O)cccc14	.	-8%[9.04 µM]	.	-14%[9.04 µM]	.
COC(=O)C1=C(c2ccc(C(C)=O)cc2)C[C@@H]2CC[C@H]1N2C(=O)N1CCCC1	25	?	7%	?	17%
O=C1NC(=O)N(c2ccccc2)C(=O)/C1=C/C=C/c1ccco1	-100*	4.6µM*	18µM*	4.6µM*	?
COC(=O)C1=C(c2ccc(OC)c(OC)c2)C[C@@H]2CC[C@H]1N2C(=O)NCc1cccc2ccccc12	-23	?	-5%	?	-4%
Cn1c(=O)c2cc(S(=O)(=O)Nc3ccc4c(c3)OCO4)ccc2n(C)c1=O	-25	2.1µM*	?	7.1µM*	?
Cc1cc(OC(=O)N(C)C)nc2c1c(C)nn2C	21	2%	10%	-11%	10%
CC1CCN(C(=O)N2c3ccccc3Sc3ccccc32)CC1	13	?	?	?	-5%[9.24 µM]
Nc1ccc(C2(c3ccc(N)cc3)c3ccccc3-c3ccccc32)cc1	-171*	26%	?	15%	16µM*
NCC[C@H](O)C(=O)N[C@@H]1C[C@H](N)[C@@H](O[C@H]2O[C@H](CN)[C@@H](O)[C@H](O)[C@H]2N)[C@H](O[C@@H]2O[C@H](CO)[C@@H](O)[C@H]2O)[C@H]1O	.	-4%[21.1 µM]	.	-1%[21.1 µM]	.
C=CCn1c(=O)c(C=Nc2cccnc2Cl)c(O)n(CCCC)c1=O	-9	-2%	4%	-9%	0%
O=C1NCN(c2ccccc2)C12CCN(C(c1nnnn1C1CCCC1)C1CC1)CC2 (stereo not drawn)	-22	?	0%	?	-7%
CCc1ccc(-c2nn(Cc3ccccc3)cc2C=O)cc1	-59*	?	?	?	-24%
SMILES	IL1B secr inh	TDP1 cell CPT	HT1080-NT tox	DT40 TDP1 no CPT	HT1080 IDH1KD tx
O=C(Cc1n[nH]c(=O)c2ccccc12)OCc1c(Cl)cccc1Cl	12	?	-18%	?	-3%
Cc1ccc(-c2nc3ccc(Cl)cn3c2Nc2ccccc2C)s1	.	21µM*	.	16µM*	.
CCOP(=O)(OCC)C(NC(=O)Nc1ccc(Cl)c(Cl)c1)c1ccccc1 (stereo not drawn)	-3	?	?	16µM*	?
CC1=C(C)CC2(CC1)C(=O)NC(=O)NC2=O	15	0%	14%	2%	23%
CC(=O)C1=C(O)C2(C)c3c(O)c(C)c(O)c(C(C)=O)c3OC2CC1=O (stereo not drawn)	-3	?	?	23µM*	-30%
CCC(=O)C1=C(c2cccc([N+](=O)[O-])c2)N(C(=O)CC)n2c(nnc2C2CCCCC2)S1	.	3.3µM*	.	4.1µM*	.
CCN(C[C@H]1N[C@@](C)(C(=O)OC)[C@H]2C(=O)N(Cc3ccccc3)C(=O)[C@@H]12)S(=O)(=O)c1ccc(C(C)(C)C)cc1	-12	21µM*	-12%	23µM*	-5%
COC(=O)C1=C(c2ccc(C(C)=O)cc2)C[C@@H]2CC[C@H]1N2C(=O)NCC1CC1	16	-7%	15%	-10%	14%
CCCc1nc(SC)ncc1C(=O)Nc1ccc(Cl)cc1C(=O)c1ccccc1	.	?	.	23µM*	.
Cc1ccc(NC(=O)N2CC2)cc1NC(=O)N1CC1	30	?	-1%	?	2%
COCCCn1c(-c2ccc(OC)cc2)cc(C(=O)NC2CCCCCCC2)c1C	-53*	21µM*	?	15µM*	?
CN1CCN(c2ncnc3ccc(Br)cc23)CC1	6	26µM*	-1%	?	1%
COC(=O)C1=C(c2ccc(C(C)=O)cc2)C[C@@H]2CC[C@H]1N2C(=O)NCCO	13	6%	22%	0%	9%
